# The entries come from a sample that favours hits as a whole.
# IL-1B inflam inh: blocks inflammasome-driven IL-1 beta release | activity change, % at 57.5 µM | 360,000 tested, 4.7% active | THP-1 LPS/ATP IL-1B secretion, AlphaLISA, 16 h; stronger effect = lower value | AID 743279; in the data active = activity change below about -50%; inconclusive = mostly about -30% to -49%
#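 Secreted IL-1B measured by AlphaLISA bead assay after 16 h compound exposure of THP-1 cells; compounds (final up to 57.5 uM) added 1 h before LPS (250 ng/mL) and ATP (1.25 mM) stimulation; lower signal means less secretion.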
# HT1080-NT tox: kills 2HG-producing HT-1080-NT fibrosarcoma cells | Potency, µM (top dose mostly 46.1 µM), for inactives: at the highest dose activity, negative = less viability, actives largely listed as cytotoxic | AID 686970 | 360,000 tested, 1.6% active | HT-1080-NT fibrosarcoma viability, CellTiter-Glo ATP luminescence, 48 h;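 note: NT is the 2HG producing partner of a matched IDH1 knockdown line; potency is the fitted concentration of half-maximal effect; 0% = DMSO-treated cells and -100% = media-only wells without cells; nearly all actives have a fitted effect of over 55% in size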
#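 Toxicity toward the 2HG-producing NT line was scored as %Activity, normalised to DMSO and no-cell wells, from CellTiter-Glo luminescence after 48 hours' treatment.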
# ALOX12 inh: ALOX12 (human) lipoxygenase inhibition; P18054; purified 12hLO, xylenol orange hydroperoxide absorbance; Potency, µM (series often up to 108 µM), without a hit: at the highest dose activity change, negative = inhibition, most hits filed as inhibitors; 580,000 tested, 1.1% active; AID 1671190; note: potency is the fitted concentration of half-maximal effect
# Target sequence (P18054 whole entry, looked up): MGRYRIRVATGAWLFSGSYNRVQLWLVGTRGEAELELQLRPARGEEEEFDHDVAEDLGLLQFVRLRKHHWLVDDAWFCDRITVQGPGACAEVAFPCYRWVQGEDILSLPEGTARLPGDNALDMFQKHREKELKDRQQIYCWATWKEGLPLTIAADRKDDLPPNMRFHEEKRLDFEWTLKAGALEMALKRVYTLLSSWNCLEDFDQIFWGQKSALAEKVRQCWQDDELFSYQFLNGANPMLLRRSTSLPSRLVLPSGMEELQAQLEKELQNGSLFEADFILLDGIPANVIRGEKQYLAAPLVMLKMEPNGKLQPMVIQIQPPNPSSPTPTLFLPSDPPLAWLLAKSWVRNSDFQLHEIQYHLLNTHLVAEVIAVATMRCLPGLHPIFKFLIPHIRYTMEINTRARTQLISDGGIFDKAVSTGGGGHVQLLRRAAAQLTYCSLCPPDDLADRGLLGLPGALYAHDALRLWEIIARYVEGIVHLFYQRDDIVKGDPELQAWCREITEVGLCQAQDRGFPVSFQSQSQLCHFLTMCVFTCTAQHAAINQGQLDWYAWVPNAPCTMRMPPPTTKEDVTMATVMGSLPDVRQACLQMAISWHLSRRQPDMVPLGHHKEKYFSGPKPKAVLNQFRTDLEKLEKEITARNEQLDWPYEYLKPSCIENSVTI
#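 Purified human 12hLO at 150 nM in 25 mM Hepes, 0.01% Triton X-100, pH 7.0, preincubated 15 min at room temperature with compound. Reaction started with 40 uM arachidonic acid, 30 min at room temperature. Hydroperoxide measured by Fe-xylenol orange, 573/405 nm absorbance ratio.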
# TDP1 cell noCPT: qHTS for Inhibitors of human tyrosyl-DNA phosphodiesterase 1 (TDP1): qHTS in cells in absence of CPT. 420,000 tested, 15% active. DT40 Tdp1-/- hTDP1 cells, no CPT, ATP luminescence, 48 h. Potency, µM (doses to about 46.2 µM), for inactives: top-dose activity change, negative = growth inhibition, hits mostly inhibitors; note: potency is the fitted concentration of half-maximal effect; nearly all actives have a fitted effect of over 55% in size
#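 Growth of hTDP1-complemented DT40 Tdp1-knockout cells is measured by ATP luminescence after at least 48 hr compound exposure at 37 °C, with DMSO substituting for the 20 nM CPT used in the parallel screen.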
# HT1080 IDH1KD tx: toxicity to HT-1080 IDH1 knockdown cells (counter line). HT-1080 IDH1 knockdown viability, ATP luminescence, 48 h. Potency, µM (series often up to 46.1 µM), for inactives: at the highest dose activity, negative = toxicity, usual class: cytotoxic. 360,000 tested, 2% active. AID 686971;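 note: potency is the fitted concentration of half-maximal effect; 0% = DMSO wells and -100% = cell-free medium wells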
#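 CellTiter-Glo luminescence after 48 h compound exposure at 37 degrees C of IDH1-knockdown HT-1080 cells in 5% FBS RPMI. %Activity scaled between DMSO wells and cell-free media wells, with curves fitted and assigned curve classes.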
# TDP1 cell CPT: DT40-hTDP1 cell growth loss with CPT | Potency, µM (doses to about 46.2 µM), for the others: top-dose activity change, negative = growth inhibition, actives largely listed as inhibitors | 420,000 tested, 12% active | chicken DT40 Tdp1-/-;hTDP1 cells + 20 nM CPT, ATP luminescence, 48 h; note: potency is the fitted concentration of half-maximal effect; nearly all actives have a fitted effect of over 55% in size
#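 Chicken DT40 Tdp1-/- cells stably complemented with human TDP1 were seeded at 400 cells/well in medium containing 20 nM camptothecin, exposed to pin-transferred compounds, and grown at 37 °C for at least 48 hr. Viability was read as ATP luminescence.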
# * hit, by the source's call; ? = inconclusive; . = no result given; [ ] = dose if it differs, or a comment. Unless noted, calls come from the whole dose curve; as a rule, active = well fitted curve in the direction sought with a large enough effect; inconclusive = small, poorly fitted or top-dose-only effect, or another doubt; inactive = no such curve, though single readings can be large; an effect the other way counts as inactive or inconclusive. Unless noted, % is set by controls: 0 for no effect and ±100 for the full control effect.
SMILES,IL-1B inflam inh,HT1080-NT tox,ALOX12 inh,TDP1 cell noCPT,HT1080 IDH1KD tx,TDP1 cell CPT
Cc1ccc(C)c(CS(=O)(=O)c2cn(CC(=O)N(C(C)C)C(C)C)c3ccccc23)c1,.,.,-27.8%,11.6µM*,.,14.6µM*
N#C/C(=N\Nc1cccc([N+](=O)[O-])c1)C(=O)c1ccc(Br)cc1,-64.0*,5.8µM*,39.8µM*,6.51µM*,2.59µM*,5.8µM*
Cc1nn(CC(=O)Nc2ccc(O)cc2)c(=O)c2ccccc12,.,.,4.1%,.,.,.
CN1C[C@@H](NC(=O)c2ccccc2)C[C@H]1c1nc(-c2cnccn2)no1,.,.,6.0%[176 µM],.,.,.
CCOC(=O)C1CCN(Cc2cc(=O)oc3ccc(O)cc23)CC1,.,.,11.3%,.,.,.
Cn1cc(CN2C[C@@H](F)[C@@H](OCc3nc4ncccc4[nH]3)C2)c2ccccc21,.,.,1.6%[176 µM],.,.,.
C=CCNc1nc(C(F)(F)F)nc2c1nnn2Cc1ccccc1Cl,0.0,-8.0%,9.7%,?,-6.2%,?
Cc1ccc(C)c(NC(=O)N2CCCC(Cn3c(C4CC4)nc4cccnc43)C2)c1 (centres undefined),.,.,-0.6%,.,.,.
CC[C@]12c3[nH]c4ccc(Cl)cc4c3CCN1C(=O)[C@@H](CC(=O)NCc1ccco1)C[C@@H]2C(=O)N1CCN(C(=O)c2ccco2)CC1,10.0,0.1%,-19.5%,20.6µM*,-1.7%,16.4µM*
CC(Cl)=CCn1c(NCCc2ccccc2)nc2c1c(=O)n(C)c(=O)n2C,24.8,-2.0%,-27.8%,1.46µM*,-1.2%,1.46µM*
O=C(Nc1cccc(C(F)(F)F)c1)N[C@H]1[C@H](O)[C@@H](N2CCN(c3ccccc3)CC2)[C@@H]2OC[C@H]1O2,.,.,-13.6%,.,.,.
COc1ccc(-c2cc(N3CCC(NC(=O)c4ccc(C)c(F)c4)CC3)n[nH]2)cc1,.,.,21.0%,.,.,.
Cc1nn(-c2ccccc2)c2c1N(CC(=O)N1CCN(c3cccc(Cl)c3)CC1)C(=O)CS2,.,.,-25.5%,20.6µM*,.,?
COCc1cc(C)n(CC(=O)Nc2cc(Cl)ccc2Cl)c(=O)c1C#N,.,.,-18.5%,.,.,.
Cc1nn2c(=O)cc(COC(=O)c3ccccc3NC(=O)C(C)Oc3ccccc3)nc2s1 (centres undefined),.,.,-5.7%,-19.7%,.,?
CCn1cc(Cl)c(C(=O)Nc2cccc(C(F)(F)F)c2)n1,-63.6*,-13.3%,0.0%,-1.9%,-20.5%,30.8%
CC(C)OC(=O)CSc1nc2ncc(Cl)cc2[nH]1,?,-3.4%,9.4%,-3.2%,-3.7%,-13.7%
Cc1ccc2oc(C(=O)OCc3ccccc3)cc(=O)c2c1,.,.,1.1%,.,.,.
COc1ccccc1NC(=O)c1ccc(-c2ccc(Br)cc2)o1,22.5,?,-12.1%,5.8µM*,18.4µM*,7.31µM*
Cc1coc2c(C)c3oc(=O)c(CC(=O)NCCc4ccc(Cl)cc4)c(C)c3cc12,.,.,-3.6%,?,.,?
CC(C)(C)C(c1nc2ccccc2[nH]1)n1c(-c2cc(Cl)cc(Cl)c2)nc2ccccc21 (centres undefined),-0.2,?,0.2%,16.4µM*,?,?
O=C(COc1ccccc1C(=O)NCC1CCCO1)Nc1ccc(Cl)cc1Cl (centres undefined),7.4,4.7%,-15.4%,?,-17.6%,14.6µM*
CN1CCN(c2ccc(NC(=O)c3ccccc3Cl)nc2)CC1,.,.,15.1%,.,.,.
CC(C)N1C(=O)C2(CCCC2)C1C(=O)NCCN1CCCCC1 (centres undefined),.,.,32.1%,.,.,.
Fc1cccc(Nc2nc(N3CCOCC3)nc(N3CCOCC3)n2)c1,?,0.3%,1.4%,-26.3%,-9.1%,18.4µM*
SMILES,IL-1B inflam inh,HT1080-NT tox,ALOX12 inh,TDP1 cell noCPT,HT1080 IDH1KD tx,TDP1 cell CPT
CCOC(=O)C[C@H]1c2cc(F)ccc2S(=O)(=O)N1Cc1cc(OC)c(OC)c(OC)c1,.,.,.,11.2µM*,.,10µM*
CCN1CCN(c2ccc(NC(=O)COc3ccc([N+](=O)[O-])cc3)cc2)CC1,0.0,7.6%,-15.9%,?,-0.3%,?
O=C(Nc1ccccc1Cl)c1cnc(N2CCOCC2)c2ccccc12,.,.,-0.7%,.,.,.
O=C(Nc1ccc(Cl)cc1)[C@@H]1[C@@H]2C(=O)N(c3ccc(Cl)cc3)C(=O)[C@@H]2[C@H]2C=CC=NN21,11.4,-15.3%,?,?,-15.7%,?
O=C1CC(c2ccccc2)N(C(=O)CNC(=O)C2CCOCC2)CCCCCN1 (centres undefined),.,.,-2.5%,.,.,.
CC[C@]12c3[nH]c4ccc(Cl)cc4c3CCN1C(=O)[C@@H](CC(=O)NCC13CC4CC(CC(C4)C1)C3)C[C@@H]2C(=O)N1CCN(C(=O)c2ccco2)CC1,-26.1,?,?,13µM*,18.4µM*,?
COc1ccc(C2N(c3ccc4c(c3)OCCO4)C(=O)C2(F)F)cc1OC (centres undefined),-78.7*,3.1%,6.3%,-1.8%,-6.6%,-16.6%
Cc1ccc2c(c1)C1CN(C)CCC1N2C(=O)COc1ccc(N(C)C(=O)c2ccccc2)cc1 (centres undefined),0.0,-0.7%,-11.5%,13µM*,-8.5%,5.17µM*
Cc1cc2n(n1)CC(CNCc1cccnc1N1CCCCC1)CN2 (centres undefined),.,.,1.0%,.,.,.
COC(=O)c1ccccc1S(=O)(=O)N(Cc1ccco1)Cc1cc2cc(OC)ccc2[nH]c1=O,14.1,-1.2%,?,18.4µM*,-21.8%,?
COc1ccc(-c2nc(CNS(=O)(=O)c3ccc(F)cc3)cs2)cc1,.,.,-8.3%,18.4µM*,.,?
COc1ccc(NC(=O)c2cccc(N3C(=O)C4CC=C(C)CC4C3=O)c2)c(OC)c1 (centres undefined),21.5,3.1%,-18.6%,11.6µM*,3.4%,?
C/C(=C\c1ccccc1)CN1CCC2(CC1)Cc1ccccc1CNC2=O,.,.,2.7%[6.33 µM],.,.,.
O=C(Nc1cccc(-n2cccn2)c1)C1CCCN(Cc2cccc(F)c2F)C1 (centres undefined),8.9,-0.9%,492.4%,20.6µM*,-5.1%,23.1µM*
Cc1ccc(Cn2nnc3sc4c(c3c2=O)CCC(C)C4)cc1 (centres undefined),.,.,-20.0%,?,.,-27.7%
